Among the data in PubChem BioAssay AID2540 (Sanford-Burnham Center for Chemical Genomics, 2010) are inhibition values, retold here.

About 4,100 (1.2%) of roughly 330,000 compounds were called active. Cut-off read from the data, not from the text of the source: active = inhibition above about 50%; inactive = the rest. Only a selection was taken, and actives are over-represented in it overall.

Sequence of Sentrin-specific protease 8 (Homo sapiens) (Q96LD8 whole entry, looked up): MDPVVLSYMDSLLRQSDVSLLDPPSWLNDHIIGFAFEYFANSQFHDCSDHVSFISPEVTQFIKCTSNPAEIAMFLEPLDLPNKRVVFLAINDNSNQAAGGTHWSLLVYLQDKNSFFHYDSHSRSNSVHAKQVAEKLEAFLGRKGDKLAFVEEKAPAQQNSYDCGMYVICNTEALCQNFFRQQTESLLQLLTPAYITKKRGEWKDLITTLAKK

The test concerns the target Sentrin-specific protease 8 (Homo sapiens) (UniProt Q96LD8). Description: blockers of human SENP8 peptidase activity – biochemical, luminescence, primary screen (AID 2540). Particulars: purified SENP8, Z-RLRGG-aminoluciferin cleavage, at 10 µM, active compounds read high.
As usually defined, the inhibition is the change of the read-out against control, counted positive when it falls. `CN(C)P(=S)(Nc1ccccc1)C(Cl)(Cl)Cl` (stereo not given): the inhibition is -7.38% (inactive).

Turning to `COc1ccccc1CN1CCN(C(=O)Cc2ccccc2)CC1`, the inhibition is -9.12% (inactive).

For the compound `COc1cc(Cn2c(N)c(C(=O)NCc3ccco3)c3nc4ccccc4nc32)cc(OC)c1OC`, the inhibition was 90.9% (active).

On to `Cc1nc2ccc(N3CCN(C)CC3)cc2nc1C`, for which the inhibition was -5.08% (inactive).

Turning to `CCOC(=O)c1c(N)n(Cc2ccccc2)c2nc3ccccc3nc12`, the inhibition was 9.31% (inactive).

Consider `CCOC(=O)c1c(N)n(CCN2CCOCC2)c2nc3ccccc3nc12`, for which the inhibition is 2.3% (inactive).

`CC(=O)c1ccc(OC(NC(=O)Cc2ccccc2)C(Cl)(Cl)Cl)cc1` (stereo not given): the inhibition was -0.124% (inactive).

On to `COc1cccc(-c2nc3ccc(N4CCN(C)CC4)cc3[nH]2)c1`, for which the inhibition was 57.4% (active).

Regarding `CN1CCN(c2cc(N3CCNCC3)ccc2[N+](=O)[O-])CC1`, the inhibition is 2.96% (inactive).

In the case of `CCOc1ccc(CN(CCCl)CCCl)cc1C(=O)OC`, the inhibition was -7.06% (inactive).
